Source: PubChem BioAssay (The Scripps Research Institute Molecular Screening Center)
This is a sample that favours compounds with a hit; in the whole collection about 2.3% have one here.
CHRM1 agonist: agonists of human M1 muscarinic receptor; P11229; CHO-K1 hM1, Fluo-8 calcium fluorescence, agonist mode; 0% DMSO, 100% acetylcholine EC100; activation, % at 3 µM; AID 588814; actives 0.33% (n = 360,000);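 active means activation above the run's mean compound activation plus 3 SD, cut at about 16% in these data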;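 further: peak over basal fluorescence ratio within a 140 s kinetic read after compound addition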
Target sequence (P11229 whole entry, looked up): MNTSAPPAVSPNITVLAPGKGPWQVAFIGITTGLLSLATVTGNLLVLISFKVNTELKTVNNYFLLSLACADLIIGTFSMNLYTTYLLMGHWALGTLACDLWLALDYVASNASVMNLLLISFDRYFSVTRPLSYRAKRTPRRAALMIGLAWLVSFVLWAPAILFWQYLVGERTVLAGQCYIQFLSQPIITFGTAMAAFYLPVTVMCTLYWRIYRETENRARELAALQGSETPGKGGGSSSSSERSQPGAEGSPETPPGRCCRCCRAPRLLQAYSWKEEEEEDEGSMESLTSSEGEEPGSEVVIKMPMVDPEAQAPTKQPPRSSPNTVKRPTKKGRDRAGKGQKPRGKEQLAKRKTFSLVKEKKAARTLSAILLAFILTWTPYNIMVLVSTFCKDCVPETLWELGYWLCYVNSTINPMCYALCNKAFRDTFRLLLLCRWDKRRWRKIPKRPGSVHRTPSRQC
M1 ag parental: M1 agonist counterscreen hit in parental CHO-K1 cells | Fluo-8 calcium fluorescence; scaled to maximal ATP response, vehicle zero | activation, % at 3 µM | actives 0.48% (n = 360,000) | AID 602248; in the data active means activation above about 15%;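 further: untransfected CHO-K1 host cells lacking M1 receptor as counterscreen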
M1 antag: blocks human M1 muscarinic receptor; actives 1.3% (n = 360,000); P11229; AID 588852; inhibition, % at 3 µM; CHO-K1 hM1, Fluo-8 calcium fluorescence, ACh EC80 antagonist;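 active means percent inhibition above its own plate's cutoff, namely the mean of that plate's compound wells plus 3 SD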;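 further: peak over basal fluorescence ratio during 140 s after agonist addition; 0% = ACh EC80 plus DMSO and 100% = DMSO alone without agonist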
M1 PAM parental: M1 PAM counterscreen hit in parental CHO-K1 cells; ATP EC20, Fluo-8 calcium fluorescence; 0% at ATP EC20, 100% at ATP max; AID 602247; activation, % at 3 µM; actives 0.02% (n = 360,000);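 active means activation above the run cutoff, the mean activation of all test compounds plus 3 SD, cut at about 40% in these data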;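 further: peak over basal fluorescence ratio in a 140 s read after ATP addition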
CHO-K1 Ca antag: M1 antagonist counterscreen hit in parental CHO-K1 cells; ATP-induced calcium, Fluo-8 fluorescence; inhibition, % at 3 µM; actives 0.6% (n = 360,000);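 active means inhibition above a per-plate cutoff, the plate's mean sample inhibition plus 3 SD, cut at about 24% in these data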;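 further: 0% = DMSO plus EC80 ATP and 100% = DMSO alone without ATP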
CHRM1 PAM: potentiates human M1 receptor response to acetylcholine; actives 0.088% (n = 360,000); AID 588819; CHO-K1 hM1, Fluo-8 calcium fluorescence, ACh EC20; 0% = ACh EC20, 100% = maximal ACh; activation, % at 3 µM; P11229; in the data active means activation above about 19%, passing the limit was not always enough
The depositor's hits bear a star; ! = a repeat was not active.

SMILES | CHRM1 agonist | M1 ag parental | M1 antag | M1 PAM parental | CHO-K1 Ca antag | CHRM1 PAM
OCC1(Cc2ccccc2)CCN(Cc2ccc(-c3ccco3)cc2)CC1 | -1 | 2 | 20 | 23 | -14 | -6
O=C(NCc1ccccc1)C1CCN(S(=O)(=O)c2ccc(N3CCCC3=O)cc2)CC1 | -1 | 6 | -17 | 16 | -5 | 12
CCOC(=O)CC1C(=O)NCCN1C(=O)COc1ccc(C(C)(C)C)cc1 (configuration not stated) | -2 | 1 | -10 | 9 | -13 | 12
Cc1ccc(S(=O)(=O)N(C)CC(=O)N2CCN(Cc3ccccc3)CC2)cc1 | 0 | 1 | -7 | 15 | -8 | 13
COc1ccc2cc1Oc1ccc(cc1)C[C@H]1c3c(cc4c(c3Oc3cc5c(cc3OC)CCN(C)[C@@H]5C2)OCO4)CCN1C | -7 | 0 | -32 | 16 | -3 | -6
Cc1ccc(F)cc1NC(=O)COC(=O)C1CC2CCCC(C1)C2=O (configuration not stated) | -3 | 0 | 16 | -15 | 16 | -10
Cc1ccccc1/C=C/C(=O)NCC(=O)N1CCC(N(C)C2CCCCC2C)CC1 (configuration not stated) | -10 | 0 | 27* | -13 | 6 | -24
O=C(CCN1C(=O)/C(=C\c2cccs2)SC1=S)Nc1ccc(C(=O)O)cc1 | -3 | 1 | -1 | 1 | -4 | 6
O=C(NCCN1CCOCC1)c1ccc2c(c1)N(Cc1ccc(Cl)cc1)C(=O)CS2 | -11 | 3 | 28* | -3 | -23 | -29
O=C(CNC(=O)c1ccccc1)OC1CCCCC1 | -5 | 0 | -11 | 16 | -8 | 11
CCCCN(C)C(=O)c1ccc2c(c1)N(CC)C(=O)c1ccccc1S2=O (configuration not stated) | -10 | 0 | 23 | -10 | 0 | -19
Nc1nc(N)c2cc(CNc3ccc(Cl)c(Cl)c3)ccc2n1 | -2 | 1 | 3 | 6 | -2 | -1
CCCC1c2ccc(C)n2CCN1C(=O)Nc1ccc(F)cc1 (configuration not stated) | -1 | 2 | -13 | 1 | 2 | 10
COc1ccc(CCN2C(=O)CSC2=Nc2ccc(C(C)C)cc2)cc1OC | -2 | 9 | 41* | -6 | 13 | -15
O=C(Nc1nnc(-c2ccc3c(c2)CCCC3)o1)c1ccccc1 | 17* | 11 | -5 | 21 | 2 | 6
Nc1cc2c(cc1Cl)N(Cc1ccccc1)C(=O)CO2 | -1 | 0 | -13 | 16 | -16 | 12
c1ccc2c(c1)CSc1ccccc1N2 | -8 | 0 | -15 | 4 | 0 | 2
CCCCN1/C(=C/c2ccc3ccccc3[n+]2CC)Sc2ccccc21 | 26* | 19* | 44* | 7 | 22 | -19
COc1ccc(OCC(=O)Nc2ccc3c(c2)nc(CCN2CCCCC2)n3C)cc1 | -5 | 0 | 2 | 20 | -5 | -1
CC1(C)C(C=C(Cl)Cl)C1C(=O)N1CCN(Cc2ccccc2)CC1 (configuration not stated) | -7 | 1 | 42* | 13 | -11 | -23
O=C(Nc1ccc(S(=O)(=O)N2CCCc3ccccc32)cc1)C1CCCO1 (configuration not stated) | -7 | 3 | 40* | 7 | -19 | -35
CC(OC(=O)c1cc(=O)[nH]c2ccccc12)C(=O)Nc1ccccc1F (configuration not stated) | -1 | 0 | 18 | -6 | 9 | 2
Cc1nc2c(s1)sc1ccccc12 | -5 | 0 | -4 | -9 | 24* | 1
CCN1CCN(Cc2ccc(NC(=O)c3ccc(C)c(NC(=O)c4c[nH]c5cc(C(F)(F)F)ccc5c4=O)c3)cc2C(F)(F)F)CC1 | -1 | 0 | -8 | -16 | 26*! | 4
CN(C)c1cc[n+](CC(=O)c2ccc(-c3ccccc3)cc2)cc1 | -11 | -1 | 42* | -11 | 23 | -30
SMILES | CHRM1 agonist | M1 ag parental | M1 antag | M1 PAM parental | CHO-K1 Ca antag | CHRM1 PAM
Cc1cc(C)c(S(=O)(=O)Cc2ccccc2)c(=O)[nH]1 | -1 | 0 | 4 | -16 | 25* | 9
CCN(CC)S(=O)(=O)c1ccc(N2CC(C(=O)N3Cc4ccccc4CC3C(N)=O)CC2=O)cc1 (configuration not stated) | -4 | 0 | -9 | 4 | -10 | 10
CC[C@H](C)[C@H]1CNC(=S)N1CC1CCN(CCC23CC4CC(CC(C4)C2)C3)CC1 | -11 | 1 | 90* | 15 | -6 | -31
CN1CCN(NC(=O)Nc2cccc(F)c2)CC1 | -3 | 6 | 31* | 3 | 3 | -13
CC1(C)CC(NC(=O)C(Cl)(Cl)Cl)CC(C)(C)N1 | -11 | 1 | -5 | 14 | -3 | 7
Cc1ccc(C(=O)NC(=S)NNC(=O)c2ccccc2O)cc1 | -1 | 0 | 8 | 3 | -11 | -5
COc1cc(/C=C2\SC(=O)NC2=O)ccc1OCC(=O)N1CCOCC1 | -1 | 1 | -11 | -4 | -2 | 6
CCCCn1c(N)c(N(CCOC)C(=O)c2cc(=O)[nH]c3ccccc23)c(=O)[nH]c1=O | -5 | 1 | -8 | 0 | -14 | 2
CC(C)C[C@H](NC(=O)c1nc[nH]c1C(=O)NCCCCCNC(=O)OC(C)(C)C)C(=O)OC(C)(C)C | -10 | -1 | 61* | -21 | -5 | -35
CNC(=O)COc1ccc(Nc2nnc(-c3ccc(C)c(S(N)(=O)=O)c3)c3ccccc23)cc1 | 45* | 0 | 14 | -2 | -4 | -20
O=C(Nc1cccnc1)c1ccc2nc(-c3ccccc3)c(-c3ccccc3)nc2c1 | -3 | 17* | 19 | -2 | 12 | 2
O=C(NC(Nc1nc2ccc([N+](=O)[O-])cc2s1)(C(F)(F)F)C(F)(F)F)c1ccccc1Cl | 4 | 13 | 19 | 4 | 28* | -11
Cc1ccc(S(=O)(=O)NNc2ccccc2)cc1 | 0 | 0 | -7 | -4 | 16 | 5
CCOC(=O)N1CCC(NC(=O)C2CCN(Cc3nc(-c4ccc(CC)cc4)oc3C)CC2)CC1 | -10 | 0 | -23 | 12 | 2 | 5
Cc1cccc(N/C=C(\[N+](=O)[O-])S(=O)(=O)c2ccccc2)c1C | -7 | 1 | -4 | 17 | 1 | 8
COCCNc1nc(NCc2cccs2)nc2ccsc12 | 93* | 85* | 91* | -18 | 64* | -33
O=[N+]([O-])c1ccc(-c2nc(Nc3cccc(O)c3)c3ccccc3n2)cc1 | -3 | 20* | -4 | -6 | 21 | 2
CCS(=O)(=O)c1ccc2oc(SCC(=O)NC(C)C3CC4CCC3C4)nc2c1 (configuration not stated) | -3 | 2 | 8 | -9 | 25* | -3
COc1ccc(C(CNC(=O)C(=O)NC2CCCCC2)N2CCN(C)CC2)cc1 (configuration not stated) | -7 | 1 | -1 | 9 | -12 | 1
CCN1C(=O)/C(=C/C=C2/SCCN2C)SC1=S | 8 | 3 | -4 | 2 | 12 | 6
